# Laboratory results from PubChem BioAssay AID2599 (Sanford-Burnham Center for Chemical Genomics, 2010).
# In all, about 330,000 compounds went through this assay and about 5,800 (1.8%) were called active. The full list was thinned out, with actives kept by preference. A number with no mark means an inactive call.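 The calls were made as follows: active = inhibition above about 50% at the single tested dose (limit read from the data); inactive = the rest.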
# Molecular target: Sentrin-specific protease 6 (Homo sapiens) (UniProt Q9GZR1)
# Sequence (Q9GZR1 628-1112 limits assumed): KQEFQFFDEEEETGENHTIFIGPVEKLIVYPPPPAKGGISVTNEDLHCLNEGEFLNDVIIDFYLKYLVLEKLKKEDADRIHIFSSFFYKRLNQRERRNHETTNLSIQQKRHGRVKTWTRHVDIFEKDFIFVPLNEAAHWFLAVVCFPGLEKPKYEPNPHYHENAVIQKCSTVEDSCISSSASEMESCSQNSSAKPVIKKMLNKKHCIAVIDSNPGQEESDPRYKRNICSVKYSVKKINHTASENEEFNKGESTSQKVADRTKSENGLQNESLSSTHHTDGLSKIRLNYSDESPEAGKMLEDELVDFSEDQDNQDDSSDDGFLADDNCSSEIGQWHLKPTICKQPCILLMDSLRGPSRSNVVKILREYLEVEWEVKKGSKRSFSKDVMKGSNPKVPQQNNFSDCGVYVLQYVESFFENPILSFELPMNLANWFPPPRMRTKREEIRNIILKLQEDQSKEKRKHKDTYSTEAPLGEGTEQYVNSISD
# Test: SENP6 protease inhibitors, primary screen, biochemical, luminescence, uHTS (AID 2599);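 also: plate controls were DMSO wells with enzyme for no effect and DMSO wells lacking enzyme for full effect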
# Settings: Recombinant SENP6 catalytic domain, aminoluciferin luminescence; at 10 µM; hits give high values
row,Compound,inhibition
1,CCCCCCCCCCCCn1ccc(=N)cc1,-35.7%
2,O=C(c1cc(-c2ccncc2)nc2ccccc12)N1CCC2(CC1)OCCO2,5.91%
3,O=C(NC(=S)N1C[C@H]2C[C@H](C1)c1cccc(=O)n1C2)c1ccc(F)cc1,0.817%
4,CCOC(=O)c1c(N)n(Cc2ccccc2)c2nc3ccccc3nc12,29.7%
5,O=C(Nc1cccc2ccccc12)N1CCC2(CC1)OCCO2,63.7% (active)
6,C/C(=N/O)c1ccc2ccc3ccccc3c2c1,53.8% (active)
7,C/C(CCc1c[nH]c2ccccc12)=N\O,-0.527%
8,Cc1cc2ccccn2c1C(C[N+](=O)[O-])c1c(F)cccc1Cl (stereo not given),-24.7%
9,COc1cc(Cn2c(N)c(C(=O)NCc3ccco3)c3nc4ccccc4nc32)cc(OC)c1OC,83.6% (active)
10,CCOC(=O)c1c(N)n(CCN2CCOCC2)c2nc3ccccc3nc12,-28.7%
11,CC[N+](CC)(CC)CCCCCCCCCC[N+](CC)(CC)CC,-14.6%
12,O=c1[nH]c(=O)n(-c2ccc(F)cc2)c(O)c1C=NCCN1CCCCC1,-0.13%
13,O=[N+]([O-])c1cnc2ccc3ccccc3c2c1,-4.31%
14,COc1ccc(NC(=O)N2CCC3(CC2)OCCO3)c(OC)c1,-19.7%
15,CC(=O)N1CN2CN(C(C)=O)CC(C(=O)c3ccc(Br)cc3)(C2)C1,-9.66%
